AMA1-RON2 inh: inhibitors of Plasmodium falciparum AMA1-RON2 interaction | AID 720542 | AlphaScreen AMA1-biotinylated RON2 peptide binding | hit rate 0.2% among 360,000 | Potency, µM (series often up to 58.2 µM), hits mostly inhibitors; note: nearly all actives have a fitted effect of over 45% in size
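AMA1 (3D7) with his tag at 25 nM final met compounds first, then biotinylated RON2 peptide at 25 nM; detection used donor plus acceptor beads, 10 µg/mL apiece, read by AlphaScreen after 30 min at room temperature.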
AmpC detergent: blocks E. coli AmpC beta-lactamase in detergent assay. AmpC hydrolysis of nitrocefin, absorbance 480 nm, 0.01% Triton. Potency, µM (series often up to 114 µM), usual class: inhibitors. hit rate 0.041% among 370,000. AID 485294; note: nearly all actives have a fitted effect of over 25% in size
Target sequence (P00811 whole entry, looked up): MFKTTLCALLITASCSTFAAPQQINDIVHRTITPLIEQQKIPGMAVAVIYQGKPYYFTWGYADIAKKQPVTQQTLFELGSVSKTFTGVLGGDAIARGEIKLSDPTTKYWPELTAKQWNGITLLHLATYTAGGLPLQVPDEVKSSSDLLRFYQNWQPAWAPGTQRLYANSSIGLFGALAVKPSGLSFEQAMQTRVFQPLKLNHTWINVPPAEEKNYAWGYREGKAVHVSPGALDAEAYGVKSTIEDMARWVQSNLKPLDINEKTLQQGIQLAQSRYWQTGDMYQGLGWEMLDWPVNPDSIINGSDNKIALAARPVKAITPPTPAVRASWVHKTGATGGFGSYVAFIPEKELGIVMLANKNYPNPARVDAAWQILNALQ
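20 mM phosphate pH 7.0 + 0.01% (detergent screen) or 0.0001% Triton X-100; 5.3 nM AmpC reagent; cpd preinc 15 min RT; nitrocefin (800 uM stock) to start; A480 q20 s × 4 min; Activity was normalised to no-enzyme and no-compound control wells.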
RE007 growth inh: less growth of the S. pombe RE007 Vpr strain; S. pombe RE007 Vpr strain, BacTiter-Glo ATP luminescence, 24 h; Potency, µM (titrated, usually from 92.2 µM), actives largely listed as inhibitors; hit rate 0.21% among 360,000; active = well fitted falling curve with a large enough effect; inconclusive = small, poorly fitted or top-dose-only effect; inactive = no such curve, though single readings can be large or run the other way; note: nearly all actives have a fitted effect of over 50% in size
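Fission yeast RE007 carrying one integrated HIV-1 vpr copy, seeded at OD 0.01 in PMG+AL medium with 23 nL pinned compound. Grown 24 h at 30 degrees; viability read by BacTiter-Glo luminescence after 5 min.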
Sm TGR inh: blocks Schistosoma mansoni thioredoxin glutathione reductase | Q962Y6 | purified TGR, DTNB reduction, TNB absorbance 405 nm | Potency, µM (series often up to 114 µM), hits mostly inhibitors | hit rate 3% among 360,000 | AID 485364; note: nearly all actives have a fitted effect of over 60% in size
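Kinetic colorimetric format: TGR-catalysed, NADPH-driven DTNB reduction monitored via TNB absorbance. Enzyme dispensed at 20 nM; compound exposure 15 min at room temperature before reaction start.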
AmpC inh no detg: inhibitors of E. coli AmpC beta-lactamase without detergent; AmpC nitrocefin hydrolysis, absorbance 480 nm, 0.0001% Triton; Potency, µM (top dose mostly 57.1 µM), actives largely listed as inhibitors; hit rate 0.52% among 330,000; AID 485341; note: nearly all actives have a fitted effect of over 20% in size
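20 mM phosphate pH 7.0 + 0.01% (detergent screen) or 0.0001% Triton X-100; 5.3 nM AmpC reagent; cpd preinc 15 min RT; nitrocefin (800 uM stock) to start; A480 q20 s × 4 min; Activity was normalised to no-enzyme and no-compound control wells.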
Numbers stand for hits; [ ] = another dose, or the depositor's remark. The list is not random: actives were taken first. Their share in the collection is about 3.2%. Unless noted, calls come from the whole dose curve; as a rule, active = well fitted curve in the direction sought with a large enough effect; inconclusive = small, poorly fitted or top-dose-only effect, or another doubt; inactive = no such curve, though single readings can be large; an effect the other way counts as inactive or inconclusive.

O=C(Nc1ccc2nc(SCCOc3ccccc3)sc2c1)c1ccc2c(c1)OCO2 was read as AmpC detergent inactive and Sm TGR inh inconclusive.
Screening O=C(CSc1cccc[n+]1[O-])N1CCCCCC1 returned AMA1-RON2 inh inactive, AmpC detergent inactive, RE007 growth inh inactive, Sm TGR inh inactive and AmpC inh no detg inactive.
For Cc1cc(N2CCCCC2)nc2ccc(NC(=O)/C=C/c3ccc(OCCC(C)C)cc3)cc12 the results were AmpC detergent inactive and Sm TGR inh inactive.
Cc1cccc2sc(N(Cc3cccnc3)C(=O)CCOc3ccccc3)nc12 was read as AmpC detergent inactive and Sm TGR inh 3.5µM.
`O=C(/C=C\c1ccc2c(c1)OCO2)NC1CC(=O)N(c2cccc(F)c2)C1` (stereo unspecified) gave AmpC detergent inactive and Sm TGR inh inactive.
`N#Cc1nc(-c2ccco2)oc1NCc1ccc(F)cc1` gave AMA1-RON2 inh inactive, AmpC detergent inconclusive, RE007 growth inh inactive, Sm TGR inh inactive and AmpC inh no detg inactive.
N#C/C(=C\c1cccnc1)C(=O)Nc1cccc2ccccc12 was read as AMA1-RON2 inh inactive[11.6 µM], AmpC detergent inactive, RE007 growth inh 32µM, Sm TGR inh inactive and AmpC inh no detg inactive.
For CNC(=S)Nc1ccc(Cc2ccncc2)cc1 the results were AMA1-RON2 inh inactive, AmpC detergent inactive, RE007 growth inh inactive, Sm TGR inh 39.8µM and AmpC inh no detg inactive.
Screening CN1CCN(C(=O)c2ccc3c(c2)N(Cc2ccc(Cl)cc2)C(=O)c2ccccc2S3(=O)=O)CC1 returned AmpC detergent inactive and Sm TGR inh inactive.
O=C(O)[C@@H]1Cc2ccccc2N1 was read as AMA1-RON2 inh inactive, AmpC detergent inactive, RE007 growth inh inactive, Sm TGR inh 56µM and AmpC inh no detg inactive.
`Cc1cc(Cl)ccc1C(=O)C1CCCN(C(=O)c2ccoc2)C1` (stereo unspecified) gave AMA1-RON2 inh inactive, AmpC detergent inactive, RE007 growth inh inactive, Sm TGR inh inactive and AmpC inh no detg inactive.
For O=C(Oc1cccc2cccnc12)c1cccs1 the results were AMA1-RON2 inh inactive, AmpC detergent inactive, RE007 growth inh 5.01µM, Sm TGR inh inactive and AmpC inh no detg inactive.
`COc1ccc(C(=O)Sc2nncc3ccccc23)cc1` gave AMA1-RON2 inh inactive, AmpC detergent inconclusive, RE007 growth inh inactive, Sm TGR inh 20µM and AmpC inh no detg inactive[11.4 µM].
`Cc1ccc(/C=C/C(=O)O)cc1S(=O)(=O)NCc1ccco1` gave AMA1-RON2 inh inactive, AmpC detergent inactive, RE007 growth inh inactive, Sm TGR inh 32µM and AmpC inh no detg inactive.
Screening O=C/C=C/c1c(-c2ccccc2)cc2oc3ccccc3cc1-2 returned AMA1-RON2 inh inactive, AmpC detergent inactive, RE007 growth inh inactive, Sm TGR inh 20µM and AmpC inh no detg inactive.
Screening C#CCNC(=O)C1=C[C@H](c2ccc(Br)cc2)C[C@H](OCCCCO)O1 returned AMA1-RON2 inh inactive, AmpC detergent inactive, RE007 growth inh inactive, Sm TGR inh 16µM and AmpC inh no detg inactive.
CCOc1ccc(NC(=O)CC2C(=O)N(C)C(=S)N2Cc2ccco2)cc1 (stereo unspecified) was read as AMA1-RON2 inh inactive, AmpC detergent inactive, RE007 growth inh inactive, Sm TGR inh inconclusive and AmpC inh no detg inactive.
COc1ccc(-n2nc(C#N)c(Cl)cc2=O)cc1 was read as AMA1-RON2 inh inactive, AmpC detergent inactive, RE007 growth inh inconclusive, Sm TGR inh 2.5µM and AmpC inh no detg inactive.
`CCN(CC(=O)Nc1ccc(NC(C)=O)cc1)C(=O)/C=C/c1ccc(C)o1` gave AMA1-RON2 inh inactive, AmpC detergent inactive, RE007 growth inh inactive, Sm TGR inh 45µM and AmpC inh no detg inactive.
COc1ccccc1OCC(=O)Nc1nnc(-c2ccco2)s1 was read as AMA1-RON2 inh inactive, AmpC detergent inactive, RE007 growth inh inconclusive, Sm TGR inh 31.6µM and AmpC inh no detg inactive.
`CCN(CC)S(=O)(=O)c1ccc(NC2c3ccccc3C(=O)N2Cc2ccco2)cc1` (stereo unspecified) gave AMA1-RON2 inh inactive, AmpC detergent inactive, RE007 growth inh inactive, Sm TGR inh 22µM and AmpC inh no detg inactive.
Screening CCOc1cc(C(C(=O)NCC2CCCO2)N(C(=O)Cn2nnc3ccccc32)c2ccc(NC(C)=O)cc2)ccc1O (stereo unspecified) returned AMA1-RON2 inh inactive, AmpC detergent inactive, RE007 growth inh inactive, Sm TGR inh 22µM and AmpC inh no detg inactive.
`O=C1NC(=O)C(=Cc2coc3ccccc3c2=O)C(=O)N1` gave AMA1-RON2 inh inactive, AmpC detergent inactive, RE007 growth inh inconclusive, Sm TGR inh 16µM and AmpC inh no detg inactive.
CN1C(=O)NC(c2cccc(O)c2)C(C(=O)c2cccs2)C1(O)C(F)(F)F (stereo unspecified) was read as AMA1-RON2 inh inactive, AmpC detergent inactive, RE007 growth inh inactive, Sm TGR inh 3.5µM and AmpC inh no detg inactive.
`Cc1ccc(C(=O)CSc2nc(-c3ccccc3)nc3c2CCCC3)cc1C` gave AmpC detergent inactive and Sm TGR inh inactive.
For O=S(=O)(c1ccccc1)c1nc(-c2ccco2)oc1NCc1ccco1 the results were AMA1-RON2 inh inactive, AmpC detergent inconclusive, RE007 growth inh inactive, Sm TGR inh 35µM and AmpC inh no detg inactive.
`O=C(Nc1ccc(S(=O)(=O)N2CCCC2)cc1)c1ccc([N+](=O)[O-])o1` gave AMA1-RON2 inh inactive, RE007 growth inh inactive and AmpC inh no detg inactive.
Screening O=C(NCC1CCCN1S(=O)(=O)c1cccs1)C(=O)Nc1ccc(F)cc1 (stereo unspecified) returned AMA1-RON2 inh inactive, AmpC detergent inconclusive, RE007 growth inh inactive, Sm TGR inh inactive and AmpC inh no detg 28.2µM.
O=C(Nc1ccc(Cl)cc1)C(NS(=O)(=O)c1cccs1)c1ccccc1 (stereo unspecified) was read as AmpC detergent inactive and Sm TGR inh inactive.
Screening COC(=O)c1sc(NC(=O)c2cc(-c3ccccc3)nc3ccccc23)c(C#N)c1C returned AMA1-RON2 inh inactive, AmpC detergent 56µM, RE007 growth inh inactive, Sm TGR inh inactive and AmpC inh no detg inactive.
For CC(=O)N1/C(=C/c2ccc(N(C)C)cc2)C(=O)c2ccccc21 the results were AMA1-RON2 inh 28µM, AmpC detergent inactive, RE007 growth inh inactive, Sm TGR inh 28µM and AmpC inh no detg inactive.
For CCOC(=O)N1CCC(NC(=O)Cn2ncc3ccccc32)CC1 the results were AMA1-RON2 inh inactive, AmpC detergent inactive, RE007 growth inh inactive, Sm TGR inh inactive and AmpC inh no detg inactive.
